# According to the supplement of paper PMC6555819:
# Key:
# Test in all cases: PBM binding z-score (relative to random genomic background probes); higher = stronger binding; sequences stand for … in GC…GCGATTGACAGCGTAGAATGAAGG
# [1] = test system: RARb homodimer (NR concentration 270 nM)
# In short: (§1)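 Scanned fluorescence from custom Agilent 4×180K protein-binding microarrays was regression-normalized. Binding z-scores use random background probes as reference. Ligand-free nuclear receptor dimers were incubated on the arrays for 1 h and detected with antibodies against each partner (one per run).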
# [2] = test system: RARg:RXRa (NR concentration 270 nM, RXRa partner concentration 90 nM)
# In short: as §1
# [3] = test system: RARg homodimer (NR concentration 270 nM)
# In short: as §1
# [4] = test system: RXRa DBDmut IVT, anti-RXR (DBD mutation: RXRa K156A/R161A, NR concentration 90 nM)
# In short: as §1
# [5] = test system: RXRa homodimer (NR concentration 180 nM)
# In short: as §1
# [6] = test system: THRa:RXRa (NR concentration 90 nM, RXRa partner concentration 90 nM)
# In short: as §1
# [7] = test system: THRa homodimer (NR concentration 90 nM)
# In short: as §1
# [8] = test system: VDR homodimer (NR concentration 270 nM)
# In short: as §1
Sequence,PBM binding z-score [1],PBM binding z-score [2],PBM binding z-score [3],PBM binding z-score [4],PBM binding z-score [5],PBM binding z-score [6],PBM binding z-score [7],PBM binding z-score [8]
ATCTCTAAGTAACCAAGTTCAGTGAATGCCGAAC,1.43,0.516,0.56,1.2,0.443,0.648,0.45,2.61
CCGACTGGGGCAAAGGTTACCAGACTCAGTACGA,2.19,3.65,1.61,-0.175,3.93,1.73,-0.362,0.000123
GATACAGGGTCAAGGCCAGAGCACGCGTATTGAT,3.82,5.4,4.9,2.27,5.45,3.6,1.34,1.92
TTACCAAGGTGCAGGTCGTTGATCCCTCTGTAGA,0.634,0.0227,-0.225,0.43,0.481,0.675,0.0392,0.805
ATCTCTAGGTAGCAAGTTCAGTGAAAGAGAGGAC,1.48,0.743,0.963,0.543,0.352,0.972,0.46,2.36
GGAACGAGGGCATGTTGATAGCAGAGTTTGATGG,1.11,0.813,1.38,2.25,0.438,1.1,0.428,1.6
TCATATAGGTAATACAAGTGAAAGTCGGCATCTA,0.148,0.857,0.72,2.07,1.23,0.601,0.0151,0.435
CAGACTAGGTCACCGGAAGGTCAAAGTCCGCATG,5.55,8.29,7.56,1.74,6.56,4.37,2.62,3.42
CGTCCAAGGTCAGAGAGTTCAGTGAATGCCGAGT,4.39,5.25,6.4,3.78,4.59,3.62,2,7.94
AGAATGAGGTTATTAAGTTCAGGGAATTGCGGTC,2.35,2.35,1.43,3.07,2.52,3.11,1.36,6.33
CCTTACGGGTCACTGACGGGTTATAGCATTTGGA,3.38,5.58,4.49,1.51,5.1,2.74,0.301,0.822
CGTCCAAGGCCAAGGTCAGTGAAAGAGACTCGAA,3.42,2.86,3.7,1.31,1.83,2.87,1.51,0.947
CCTCCTAGGTCATGGTCAGCTAATCTACAGTATG,3.55,3.91,4.49,1.04,2.93,3.09,1.92,0.641
ACTTGCAGGCCAAGTTTGGGTCACTCAAACAAAG,2.46,2.6,1.88,0.31,1.01,2.53,1.22,0.527
ATCTCGAGGTAAGACTCAGTTCAGTGAAGAACGC,0.343,0.254,0.121,0.0712,-0.00615,1.24,0.382,1.13
TCTTGTACATCAAAGGTTAAGAAAGCCGAAGCCT,1.84,1.84,1.06,1.09,2.7,1.48,-0.039,0.246
CCTTACGGGTCACTGACAAGTTATAGCATTTGGA,2.62,4.86,4.71,1.85,5.12,2.29,0.165,0.93
ATACCAAGGTGATCGTGAGGTCGTCGATACTAAC,1.61,2.45,0.868,0.301,1.56,3.52,2.54,1.95
TCTCGGAGGACACGAAAGGTCAGAGGTCGACATC,5.07,5.51,5.38,1.21,6.06,3.99,1.69,2.12

Sequence,PBM binding z-score [1],PBM binding z-score [2],PBM binding z-score [3],PBM binding z-score [4],PBM binding z-score [5],PBM binding z-score [6],PBM binding z-score [7],PBM binding z-score [8]
AGAATGAGGTTACCAAAGATCAGGGGAACGCTTG,1.08,2.1,1.75,1.25,2.79,2.87,0.753,0.0393
ATATGTAGGTTAAGGGTCATTTAGGTTGGTTCGC,4.09,4.79,3.29,2.35,6.16,3.72,1.76,3.97
AGAATGAGGTTATTAAGGTCAGGGAATTGCGGTC,4.31,4.16,3.63,2.88,4.62,4.71,5.16,4.86
GCTTACGGGTCAAATGTTATAGCATGAATAGAAT,2.6,4.88,4.02,2.4,5.86,2.54,-0.146,1.1
ACTAGCAGGCCAAGTTTTGGTCACTCAAACAAAG,0.74,0.448,0.546,-0.286,-0.0235,0.0291,-0.326,-0.447
GCAGACAGGTGAAACGCCGGTAACTCAGGGTGGC,-0.057,0.644,0.166,-0.634,0.513,0.157,-0.511,-0.512
AGAACGAGGTTAAGATCAGGGAAACAGAATACAT,1.12,2.15,1.62,1.03,2.45,2.36,0.55,0.771
AGTCAAAGTGCACTAGGTAACGTAAGATTCAGCT,0.614,0.916,1.26,0.965,0.453,0.43,-0.285,0.442
ATCTCTCGGTAAGACTCAGTTCAGTGAAGAACGC,1.05,0.265,0.481,0.833,0.224,0.746,1.17,2.06
CGAAATAGGTCAAGGACAGTGAATCTCCGCACGC,3.69,5.2,6.01,1.55,4.67,3.1,1.7,0.593
TCATATAAGTAAAGGTGAAAGTCGAACGATATGA,1.41,1.5,1.25,0.638,2.04,1.18,-0.569,-0.0399
GCGACTGGGGCAAAGCAGGTTAACATAAGGTTGG,1.27,0.386,0.747,-0.0641,0.513,3.19,0.0848,-0.0745
ATCGAAAGGACGAGGTGAGTATAGAGAAAGGGAA,0.703,0.958,1.48,-0.386,0.312,1.27,0.739,0.284
TCTTGTAGATCAAACAGGTTAAGAAAGCCTGAGT,0.167,0.214,0.186,0.683,0.587,0.607,-0.548,0.0762
AGTCAAAGTACATCTAGGTAACGTAAGATATGCT,-0.123,0.265,0.944,0.854,0.346,0.814,-0.353,0.155
CCTTACGGGTCACGAGGTTTTAGCACGACGAGCG,3.71,5.63,5.4,1.57,6.87,3.12,0.658,1.4
CCTACTGGGTCAAAAAGGTCATTGATGCCGATAA,5.05,6.12,5.84,1.56,6.62,3.76,1.1,4.79
AATACAGGGTCACTAGGCCAGTGTAGGTACGAAT,3.48,5.29,5.09,2.82,6.04,3.4,1.26,2.89
GATACAGGGTCAGCTGGAGGCCAGAGTATGGAAA,3.23,6.73,5.23,1.38,4.35,3.16,0.136,0.57

Sequence,PBM binding z-score [1],PBM binding z-score [2],PBM binding z-score [3],PBM binding z-score [4],PBM binding z-score [5],PBM binding z-score [6],PBM binding z-score [7],PBM binding z-score [8]
AGAACGAGGGCTCGCTGAGTTGATAGCAGAGTAG,-1.22,-0.312,-0.258,-0.292,-0.132,-0.509,-0.958,-0.176
ACTATTAGGTGAGACGAGGGCAACCGATAGGTTG,1.7,1.03,1.43,0.288,0.97,3.84,0.802,1.07
AGAATAAGGTTATACGTAGATCAGGGAAGAAAGT,0.925,1.78,1.25,1.2,1.89,2.41,0.789,0.657
ACAGACAGGTGAGTGAAGCTAACTCAGCTGGACG,-0.638,-0.0417,0.288,-0.672,-0.0844,-0.381,-1.16,-1.08
ACAATGAGGTTATACGTAGATCAGGGAAGAAAGT,0.975,1.89,1.55,2.02,2.16,2.13,0.593,1.28
CCGACTGGGGCAAAGGTTTCCATACTCAGTACGA,0.438,0.385,0.445,0.213,0.448,-0.0772,-0.282,-0.026
CCTCGGAGGACAGAAGGTCGGAGCTGTCCGCTTT,1.03,0.91,0.81,-0.0663,-0.268,0.396,-0.577,-0.651
TATACAGGTTCAAAGGCCAGAGTACGAATGTCGA,1.82,2.45,1.79,4.01,3.63,1.25,-0.0522,4.75
GCGACTGGGGCAAAGCAGGTGACCATAAGGTTGG,0.982,0.256,0.536,-0.884,0.188,2.88,-0.094,-0.886
TGTCGGAGGACACGAAAGGTCAGAGCTCGACATC,4.55,4.97,5.76,-0.334,4.22,3.78,1.3,1.38
CAAACTAGGTCACGAAAGCTCAAAGTCGAATGAC,3.1,4.61,5.69,1.74,3.99,3.28,1.48,0.544
TCTTGTAGATCAACAGAAGGTTAAGAAAGATCGA,0.688,0.942,0.329,0.67,1.02,0.733,-0.701,-0.188
TCTATTAGTTTAAGGGCAACCGACGAGTCCGTTT,2.12,0.831,1.17,1.94,0.958,2.69,2.56,2.78
TCTAGCAGGCCAGAGGGTCACTCGAGAGGTACGG,2.65,2.47,2.33,0.0685,2.58,1.37,-0.427,0.163
CCTGCTAGGTCATGGGCAGCTAATCTACAGTATG,2.79,4.04,4.39,1.05,2.83,2.89,0.639,-0.0786
AGTCAAAGTTCATCTAGGTAACGTGAGATATGCT,3.97,5.63,6.26,4.74,4.89,3.05,0.297,4.95
TGAATGAGGTTATAAGATCAGGGGACGTTGCAAA,0.854,1.51,0.975,1.3,2.02,2.1,0.619,1.21
CATACTGGGCCACGAAAGGTCATTGATTCAGTGA,4.71,4.59,4.63,0.963,4.9,3.87,1.47,2.45
TCTATTAGTTGAAGCGCAACCGACGAGTCCGTTT,-0.298,-0.0942,-0.507,1.16,0.302,-0.201,-0.12,0.818
